# Pf growth 48h = Primary qHTS for delayed death inhibitors of the malarial parasite plastid, 48 hour incubation; P. falciparum luciferase growth in erythrocytes, 48 h; Potency, µM (doses to about 28.7 µM), for the others: at the top dose activity change, negative = inhibition, most hits filed as inhibitors; 310,000 tested, 5.9% active; active means well fitted inhibition curve with a large enough effect; inconclusive means small, poorly fitted or top-dose-only effect, or another doubt; inactive means no such curve, though single readings can be large or run the other way; further: potency means the concentration at half of the fitted maximal effect; on the % scale 0 is the no-effect control and ±100 the full control effect
#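 Firefly luciferase activity from engineered P. falciparum reports growth; inhibitors lower the luminescent signal. Cultures contained 2% hematocrit erythrocytes at 0.1% final parasitemia.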
# Cycloheximide cs = Cycloheximide Counterscreen for Small Molecule Inhibitors of Shiga Toxin | cell reporter, cycloheximide protein synthesis inhibition counterscreen | max response, % | 300,000 tested, 12% active | AID 2314, 2010; in the data active means max response mostly above about 13%, no sharp cut-off; inactive means mostly below about 14%; further: read at 38.3 µM for the half of the compounds with a filed dose; 0% is about no effect
# SARS PLP yeast = qHTS of Yeast-based Assay for SARS-CoV PLP; S. cerevisiae expressing SARS-CoV PLpro, growth rescue; Potency, µM (titrated, usually from 32.9 µM), without a hit: at the highest dose activity, positive = growth rescue, actives largely listed as activators; 330,000 tested, 0.19% active; AID 485353, 2010; further: potency means the concentration at half of the fitted maximal effect; 0% is about no effect; nearly all actives have a fitted effect of over 55% in size
# NS1 inh = qHTS Assay for Inhibitors of Influenza NS1 Protein Function; AID 2326, 2010; 270,000 tested, 0.4% active; Potency, µM (top dose mostly 46.1 µM), for the others: at the highest dose activity, positive = more growth; further: potency means the concentration at half of the fitted maximal effect; actives are rising curves; nearly all actives have a fitted effect of over 50% in size
#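 Recovery from NS1-induced slow growth read by OD600 in budding yeast switched to galactose assay medium (pH 6.0, -URA) at 1:100 dilution. Compound 23 nl per well; the matching strain lacking NS1 serves as control.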
# Shiga toxin inh = A qHTS for Small Molecule Inhibitors of Shiga Toxin. Vero cells, Shiga toxin protein synthesis inhibition reporter. inhibition, % at 38.7 µM. 290,000 tested, 9.2% active. AID 2315, 2010; in the data active means inhibition mostly above about 28%, no sharp cut-off; inactive means mostly below about 43%; further: 0% is about no effect
# Pf growth 96h = Primary qHTS for delayed death inhibitors of the malarial parasite plastid, 96 hour incubation. 320,000 tested, 6.9% active. P. falciparum luciferase reporter growth, 96 h. Potency, µM (series often up to 28.7 µM), inactives show top-dose activity change, negative = inhibition, usual class: inhibitors; active means well fitted inhibition curve with a large enough effect; inconclusive means small, poorly fitted or top-dose-only effect, or another doubt; inactive means no such curve, though single readings can be large or run the other way; further: potency means the concentration at half of the fitted maximal effect; on the % scale 0 is the no-effect control and ±100 the full control effect
#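 Erythrocytes infected with luciferase-expressing P. falciparum were dispensed at 2% hematocrit and 0.05% parasitemia (final), then incubated with compounds 96 hours at 37 C in 5% CO2. Luminescence after detection reagent addition reported growth.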
# Numbers without * were called inactive; ? = inconclusive; / = no result given; [ ] = another dose, or the depositor's remark. Compounds with a hit are over-represented: about 21% of the library has one in this group of screens. Unless noted, the call rests on the fitted dose curve.
SMILES,Pf growth 48h,Cycloheximide cs,SARS PLP yeast,NS1 inh,Shiga toxin inh,Pf growth 96h
COc1ccccc1NC(=O)Nc1ccncc1,10.6%,-1.5,-4.0%,/,34.0,?
COc1ccc(CCNC(=O)C(=O)N2CCCC2)cc1OC,32.6%,0.4,0.9%,1.6%,-6.3,10.6%
COc1ccc(C(O)c2nc3ccccc3s2)cc1 (stereo unspecified),0.4%,-3.0,-0.6%,-7.9%,20.4,34.2%
Cc1cc(NC(=O)COc2cccc(Oc3ccccc3)c2)no1,?,-2.8,1.4%,8.2%,-4.8,-1.0%
CCCn1c(N2CCN(C(=O)Nc3ccc(Cl)cc3)CC2)nc2ccccc21,?,-1.7,-0.8%,0.1%,12.5,-10.7%
Cc1c(C(=O)OC2CCCCC2)[nH]c2c1C(=O)CC(C)(C)C2,8.4%,12.4,/,1.1%,61.3,/
COc1ccc(-c2c(C#N)c(N)nc3c2CCc2ccccc2-3)cc1OC,2.33µM*,-1.9,-17.8%,-26.0%,1.0,7.38µM*
CC(=O)N/C(=N\c1nc(C)cc(C)n1)Nc1ccccc1Cl,1.0%,7.4,12.8%,-6.0%,-1.4,0.8%
CC(C)n1cc(C(=O)c2cc(Br)ccc2O)cc(C#N)c1=O,/,-4.9,12.8%,-7.7%,-5.2,2.62µM*
Cc1cccc(N2CCN(Cc3nc(-c4ccc(F)cc4F)oc3C)CC2)n1,0.0%,2.5,-1.5%,-1.2%,21.2,10.4µM*
COc1cc(C(=O)Nc2nc3ccc(S(C)(=O)=O)cc3s2)cc(OC)c1C,?,6.7,-1.0%,2.1%,4.3,7.38µM*
CCN(Cc1nc2cc(Cl)ccc2c(=O)[nH]1)C(=O)C1CC(=O)N(c2cccc3ccccc23)C1 (stereo unspecified),10.4µM*,/,1.8%,/,/,?
CSCCC(NS(=O)(=O)c1ccc2c(c1)OCCO2)C(=O)N(C)Cc1ccccc1F (stereo unspecified),11.7µM*,/,-5.6%,/,/,?
Cc1ccc(-c2nnc3c4ccccc4c(C)nn23)cc1S(=O)(=O)N1CCN(CCO)CC1,0.415µM*,6.2,1.9%,-14.7%,-1.3,?
C/C(=N\O)c1ccc2c(c1)CC(C)O2 (stereo unspecified),45.4%,13.3*,-0.2%,0.3%,18.9,100.7%
CCN(CC)S(=O)(=O)c1ccc(N2CCN(c3ccccc3O)CC2)nc1,?,13.1,-4.3%,-37.3%,25.8,13.1µM*
CCC(C(=O)NCCC(C)C)n1ccc2cc(S(=O)(=O)N3CCCCC3)ccc21 (stereo unspecified),11.7µM*,15.6,-0.4%,17.1%,-6.7,36.4%
O=[N+]([O-])c1cc(C(F)(F)F)ccc1N1CCCC(O)C1 (stereo unspecified),7.7%,2.0,0.3%,/,15.6,10.5%
CCCCCCCCCC(=O)NNC(=O)c1c(O)c2ccccc2n(CC)c1=O,11.4%,-2.9,1.1%,3.8%,-11.6,328.7%
Cc1nn(C)c(=O)n1-c1ccc(Oc2ccccc2)cc1,51.8%,10.6*,7.9%,-0.9%,-6.7,42.3%
Cc1nc(-c2ccc(F)cc2)c(CC(=O)NCC(=O)Nc2ccc(F)c(F)c2)s1,?,/,-4.7%,/,/,?
CCC(COC(=O)Nc1cccc(C)c1)NC(=O)OCC(C)C (stereo unspecified),?,35.6*,-8.8%,-87.0%,86.7*,6.5%
CCCCNC(=S)N1CCn2cccc2C1c1cccnc1 (stereo unspecified),?,0.9,-10.9%,/,-9.4,45.3%
Cn1c(-c2ccccc2)cnc1SCc1nc2ccccc2c(=O)[nH]1,198.2%,27.3*,-15.3%,-16.8%,114.1*,2.33µM*
CNC(=O)c1ccc(NC(=O)Cc2ccc(S(=O)(=O)N3CCOCC3)s2)cc1,-32.3%,/,5.1%,/,/,14.7µM*
SMILES,Pf growth 48h,Cycloheximide cs,SARS PLP yeast,NS1 inh,Shiga toxin inh,Pf growth 96h
CCc1noc(C)c1C(=O)NCCc1ccc(Cl)cc1,-0.1%,/,-1.4%,/,/,10.6%
O=C(/C(C=Nc1cccc(C(F)(F)F)c1)=C(/O)c1ccco1)C(F)(F)F,53.2%,92.9*,-0.3%,5.6%,126.5*,19.9%
Cc1ccc2nc(C)c3c(c2c1)N(c1ccc(F)cc1)CC3,?,-1.7,0.0%,-56.9%,-20.4,13.1µM*
NCc1oc(-c2ccccc2)cc1C(=O)O,12.7%,-3.1,-2.2%,/,-18.3,10.1%
CC(=O)/C=C(\C)N=Nc1c(O)[nH]c2ccccc12,16.1%,32.3*,0.4%,-7.4%,56.3*,0.0%
COc1ccc(-c2cc(C#N)nc(NN)n2)cc1,?,9.7,-1.8%,?,2.0,2.94µM*
CCCc1nc2oc3cc(OC)ccc3c(=O)c2c(=O)n1Cc1ccco1,9.28µM*,-3.7,-0.6%,-35.3%,-24.5,14.7%
CCCn1c(=O)c(C(=O)Nc2cnccn2)c(O)c2ccccc21,2.8%,-2.3,-3.9%,-94.4%,3.5,/
O=C(Nc1ccc(NC(=O)c2cccnc2Cl)cc1)c1cccc(Cl)c1,14.5%,21.0,-0.7%,-13.0%,39.6*,7.2%
CN1CCc2nc(NC(=O)COc3ccc4ccccc4c3)sc2C1,?,5.5,-8.4%,/,23.9,-103.7%
N#Cc1ccccc1Cn1cc(C(=O)c2ccco2)c2ccccc21,?,47.2*,-9.8%,-39.3%,23.5*,?
Cc1nn(Cc2ccccc2)c(Cl)c1C(=O)OC(C)C(=O)Nc1ccc(F)cc1Cl (stereo unspecified),?,-1.1,14.1%,-3.2%,-4.5,13.1µM*
C=CCn1cc(C(=O)c2cc(Br)ccc2O)cc(C#N)c1=O,?,-1.5,-0.9%,-8.5%,-5.8,?
O=C(Nc1ccc(OCC(F)(F)C(F)F)cc1)c1ccncc1,15.4%,12.9,-0.2%,/,22.1,1.5%
O=S(=O)(NCc1ccccc1)NCc1cccc(C(F)(F)F)c1,26.8%,-0.6,1.6%,/,-4.5,-18.9%
Cc1noc(C)c1COc1ccccc1C(=O)NCCOc1ccccc1F,-11.0%,/,12.7%,/,/,-37.8%
Cc1cc(N/N=C/c2ccc(O)cc2O)nc(N2CCOCC2)n1,?,10.2,-0.1%,1.4%,18.9,?
CCCCn1c(NS(=O)(=O)c2ccccc2)c(C(=O)OCC)c2nc3ccccc3nc21,1.65µM*,3.7,-34.2%,-28.4%,-9.3,?
CCCNC(=O)c1nnsc1Sc1ccc(Cl)cc1,23.3%,23.5*,4.3%,/,87.2*,-6.0%
Cc1ccc(C(=O)NCCC(=O)Nc2ccccc2C)cc1,2.4%,-3.2,1.1%,2.8%,1.6,-4.7%
COc1ccc(NC(=O)CCCN2C(=O)C3CC=CCC3C2=O)cc1 (stereo unspecified),12.6%,23.9*,7.9%,-0.3%,40.0*,10.4µM*
O=C(Nc1ccccc1)C1=C[C@@H](c2ccc(Br)cc2)C[C@@H](OCCCCO)O1,?,52.0*,-3.9%,-7.0%,86.1*,?
CCCCn1c(N)c(N(CCOC)C(=O)c2nn(CC)c(=O)c3ccccc23)c(=O)[nH]c1=O,-0.1%,/,-1.0%,/,/,8.9%
